The nature of experiment [1]: NCI Yeast Anticancer Drug Screen. Data for the rad50 strain (AID 155).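 Also: 0% = growth of vehicle-only cultures of the same strain.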 To be noted: S. cerevisiae rad50 strain growth inhibition; at 50.0 µM; stronger effect = higher value. In a few lines:
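DNA repair mutant yeast, compound exposure, growth read-out; inhibition is taken relative to vehicle.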

The nature of experiment [2]: NCI Yeast Anticancer Drug Screen. Data for the mec2-1 strain (AID 157). The conditions noted are these: S. cerevisiae mec2-1 strain, at 50.0 µM, stronger effect = higher value. In a few lines: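 mec2-1 yeast strain, carrying an alteration in DNA damage repair or cell cycle control, was exposed to compounds; growth inhibition was measured relative to vehicle-treated controls.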

The nature of experiment [3]: NCI Yeast Anticancer Drug Screen. Data for the sgs1 mgt1 strain (AID 161).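 Also: 0% = growth of cultures given vehicle only.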 To be noted: S. cerevisiae sgs1 mgt1 strain, at 50.0 µM, stronger effect = higher value. The method in brief:
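This yeast growth screen uses a strain with defined DNA-repair lesions; compound-treated growth is compared with vehicle-treated growth.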

Experiment [4] in a line: NCI Yeast Anticancer Drug Screen. Data for the cln2 rad14 strain (AID 165).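 Also: 0% = growth equal to vehicle treated cultures.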 The conditions noted are these: S. cerevisiae cln2 rad14 strain, at 50.0 µM, stronger effect = higher value. In a few lines: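 Yeast carrying cln2 and rad14 alterations (cell cycle control and DNA damage repair) were exposed to compounds. Growth inhibition was measured against vehicle-treated controls.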
The nature of experiment [5]: NCI Yeast Anticancer Drug Screen. Data for the bub3 strain (AID 167). To be noted: S. cerevisiae bub3 mutant strain, at 50.0 µM, stronger effect = higher value. The method in brief:
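In this screen, a yeast mutant lacking normal mitotic checkpoint function is challenged with compound. Relative growth versus vehicle gives the inhibition value.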

Experiment [6] can be described thus: NCI Yeast Anticancer Drug Screen. Data for the mlh1 rad18 strain (AID 175). To be noted: S. cerevisiae mlh1 rad18 strain growth inhibition; at 50.0 µM; stronger effect = higher value. The method in brief:
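Growth inhibition of the yeast strain was measured after compound exposure and expressed relative to vehicle-treated controls. The strain carries defined defects in DNA damage repair.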

Values joined by “and” are separate entries in the source; they are usually repeats but may differ in a detail not shown here. Equal entries are not always repeated. The panel holds about 79,000 compounds, 15% with a hit somewhere; the sample as a whole holds those more often. Active and inactive are the calls of the source. Rule as the data show it: active = growth inhibition above about 70%; inactive = the rest.

`COC1=CCC2=C(CC[C@H]3[C@H]2CCP3C)C1` (some centres undefined): the growth inhibition was 8.65% (inactive) in experiment [1]; -10.8% (inactive) in experiment [2]; -7.85% (inactive) in experiment [3]; -17.9% (inactive) in experiment [4]; 0.9% (inactive) in experiment [5]; 5.25% (inactive) in experiment [6].

Regarding `O=[N+]([O-])O.[Sm]`, the growth inhibition was 12.3% (inactive) in experiment [1]; 3.95% (inactive) in experiment [2]; 26.8% (inactive) in experiment [3]; 17.1% (inactive) in experiment [4]; 15.7% (inactive) in experiment [5]; -18.4% (inactive) in experiment [6].

Regarding `CC(C)(C)c1ccc(C(C)(C)OO)cc1`, the growth inhibition in experiment [1] was 31.6% (inactive); in experiment [2] it was -0.7% (inactive); in experiment [3], 18.3% (inactive); in experiment [4], 12.3% (inactive); in experiment [5], 10.2% (inactive); in experiment [6], 6.2% (inactive).

For the compound `O=[As](O)(O)c1ccccc1Cl`, the growth inhibition was 14.1% (inactive) in experiment [1]; -13.4% (inactive) in experiment [2]; -32.1% (inactive) in experiment [3]; 4.55% (inactive) in experiment [4]; 3.2% (inactive) in experiment [5]; 16.6% (inactive) in experiment [6].

With `C(#CCN1CCCCCC1)CN1CCCCCC1`, the growth inhibition in experiment [1] was 0.55% (inactive); in experiment [2], -9.8% (inactive); in experiment [3], 0.05% (inactive); in experiment [4], -8.85% (inactive); in experiment [5], -14.1% (inactive); in experiment [6], -2.7% (inactive).

As for `O=c1oc2ccccc2c(O)c1C(c1cnc2ccccc2c1)c1c(O)c2ccccc2oc1=O`, the growth inhibition is 33.4% (inactive) in experiment [1]; 40.2% (inactive) in experiment [2]; 12.7% (inactive) in experiment [3]; 26.2% (inactive) in experiment [4]; -5.7% (inactive) in experiment [5]; 47% (inactive) in experiment [6].

Turning to `c1ccc2c(c1)ccc1[s+]cccc12`, the growth inhibition in experiment [1] is 69.4% (inactive); in experiment [2] it was 23.2% (inactive); in experiment [3] it was 35.7% (inactive); in experiment [4] it was 25.4% (inactive); in experiment [5], 16.1% (inactive); in experiment [6], 76% (active).

Regarding `COc1ccc(C[C@@H]2NC[C@@H](O)[C@@H]2OC(C)=O)cc1`, the growth inhibition in experiment [1] was 91.3% (active); in experiment [2], 93.2% (active); in experiment [3], 93.2% (active); in experiment [4], 91.8% (active); in experiment [5], 92.2% (active); in experiment [6], 91.3% (active).

As for `CN(Cc1cnc2nc(N)nc(N)c2n1)c1ccc(C(=O)NC(CCC(=O)NCC(P(=O)(O)O)P(=O)(O)O)C(=O)O)cc1` (centres undefined), the growth inhibition in experiment [1] is -12.6% (inactive); in experiment [2], -28.2% (inactive); in experiment [3], -28.9% (inactive); in experiment [4], -28.1% (inactive); in experiment [5], -15.8% (inactive); in experiment [6], -20.1% (inactive).

On to `[C-]#[O+].[C-]#[O+].[Ni].c1ccc([PH+](CC[PH+](c2ccccc2)c2ccccc2)CC[PH+](c2ccccc2)c2ccccc2)cc1`, for which the growth inhibition was -23.4% (inactive) in experiment [1]; 0.4% (inactive) in experiment [2]; -22.4% (inactive) in experiment [3]; 3.75% (inactive) in experiment [4]; 7.6% (inactive) in experiment [5]; -10.2% (inactive) in experiment [6].

`NC(CO)Cc1ccccc1` (centres undefined): the growth inhibition in experiment [1] is -1.6% (inactive) and 0.85% (inactive); in experiment [2], 0.3% (inactive) and -4% (inactive); in experiment [3] it was -1.45% (inactive) and -4.1% (inactive); in experiment [4], -21.6% (inactive) and 4.05% (inactive); in experiment [5], 13.9% (inactive) and 14.8% (inactive); in experiment [6], 2.05% (inactive) and -1.35% (inactive).

As for `O=S(=O)(O)O/N=C(\Cc1ccccc1)SC1OC(CO)C(O)C(O)C1O` (centres undefined), the growth inhibition is -2.45% (inactive) in experiment [1]; -7.1% (inactive) in experiment [2]; -2.55% (inactive) in experiment [3]; -7% (inactive) in experiment [4]; -0.75% (inactive) in experiment [5]; -3.25% (inactive) in experiment [6].

As to `O=C(CC(=O)C(F)(F)C(F)(F)C(F)(F)F)c1ccco1.[Fe]`, the growth inhibition in experiment [1] is 25.3% (inactive); in experiment [2] it was 24.7% (inactive); in experiment [3], 23.6% (inactive); in experiment [4], 13.6% (inactive); in experiment [5] it was 15.7% (inactive); in experiment [6], 17.9% (inactive).

For `Nc1cc(N)c([N+](=O)[O-])cc1[N+](=O)[O-]`, the growth inhibition in experiment [1] is 20.8% (inactive); in experiment [2], 2.8% (inactive); in experiment [3], 14.1% (inactive); in experiment [4], 5.75% (inactive); in experiment [5] it was 9.8% (inactive); in experiment [6], 11.3% (inactive).

`O=C(Nc1ccccc1Cl)Oc1c(Cl)cc(S(=O)(=O)F)cc1Cl`: the growth inhibition in experiment [1] was 20.4% (inactive); in experiment [2], 33.6% (inactive); in experiment [3] it was 34.1% (inactive); in experiment [4], 32.6% (inactive); in experiment [5] it was -2.05% (inactive); in experiment [6], 44.2% (inactive).

For the compound `COc1cc2c(c(OC)c1OC)-c1ccc(O)c(=O)cc1[C@@H](NC(C)=O)CC2`, the growth inhibition in experiment [1] was 24% (inactive) and 43.6% (inactive); in experiment [2], 1.95% (inactive) and 34.6% (inactive); in experiment [3], 54.9% (inactive); in experiment [4], 35.5% (inactive); in experiment [5] it was 62.5% (inactive); in experiment [6] it was 22.9% (inactive) and -13.1% (inactive).

On to `Cc1nc2ccccc2c(=O)n1-c1ccc(N(CCCl)CCCl)cc1`, for which the growth inhibition was -0.6% (inactive) in experiment [1]; -9.25% (inactive) in experiment [2]; -17.1% (inactive) in experiment [3]; -6.9% (inactive) in experiment [4]; 4.8% (inactive) in experiment [5]; 4.5% (inactive) in experiment [6].

Regarding `CCOP(=O)(CCC[N+](=O)[O-])OCC`, the growth inhibition in experiment [1] was -12.1% (inactive); in experiment [2], -11.9% (inactive); in experiment [3], -18.7% (inactive); in experiment [4] it was -15.8% (inactive); in experiment [5], 1.35% (inactive); in experiment [6] it was -7.65% (inactive).

Take `COc1ccccc1CC(C)NC(C)Cc1ccccc1OC` (centres undefined): the growth inhibition in experiment [1] was 2.25% (inactive); in experiment [2] it was -3.4% (inactive); in experiment [3] it was 8.05% (inactive); in experiment [4] it was -1.8% (inactive); in experiment [5], -1.4% (inactive); in experiment [6], 7.6% (inactive).

For the origin of these results see PubChem BioAssay (NCI).
